# Test results reported in paper PMC11006913.
# How the values were obtained:
# Assay in all cases: PBM; 200 nM protein, PBS
# Conditions in all cases: dsDNA, one strand shown
# HOXB4 [1] = target: HOXB4 (Homo sapiens, UniProt P17483 148-234)
# PRRX1 [2] = target: PRRX1 (Homo sapiens, UniProt P54821 80-166, F113S)
# HOXB4 [3] = target: HOXB4 (Homo sapiens, UniProt P17483 148-234, V174I)
# ALX3 [4] = target: ALX3 (Homo sapiens, UniProt O95076 139-225, N203Q)
# ALX3 [5] = target: ALX3 (Homo sapiens, UniProt O95076 139-225)
# Chain of ALX3 (Homo sapiens, UniProt O95076 139-225) (O95076 139-225): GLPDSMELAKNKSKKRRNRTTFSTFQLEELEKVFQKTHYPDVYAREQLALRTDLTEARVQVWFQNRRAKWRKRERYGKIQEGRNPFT
# ALX3 [6] = target: ALX3 (Homo sapiens, UniProt O95076 139-225, L168Q)
# Chain of ALX3 (Homo sapiens, UniProt O95076 139-225, L168Q) (O95076 139-225 L168Q): as the sequence (O95076 139-225) above, with L30Q counted along it
# ALX3 [7] = target: ALX3 (Homo sapiens, UniProt O95076 139-225, L168V)
# Chain of ALX3 (Homo sapiens, UniProt O95076 139-225, L168V) (O95076 139-225 L168V): as the sequence (O95076 139-225) above, with L30V counted along it
# ALX3 [8] = target: ALX3 (Homo sapiens, UniProt O95076 139-225, N203S)
# Chain of ALX3 (Homo sapiens, UniProt O95076 139-225, N203S) (O95076 139-225 N203S): as the sequence (O95076 139-225) above, with N65S counted along it
# PRRX1 [9] = target: PRRX1 (Homo sapiens, UniProt P54821 80-166)
# Chain of PRRX1 (Homo sapiens, UniProt P54821 80-166) (P54821 80-166): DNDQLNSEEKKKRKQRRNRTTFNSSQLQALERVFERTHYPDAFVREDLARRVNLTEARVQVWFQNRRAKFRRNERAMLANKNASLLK
# HOXA2 [10] = target: HOXA2 (Homo sapiens, UniProt O43364 129-215, R185T)
# Chain of HOXA2 (Homo sapiens, UniProt O43364 129-215, R185T) (O43364 129-215 R185T): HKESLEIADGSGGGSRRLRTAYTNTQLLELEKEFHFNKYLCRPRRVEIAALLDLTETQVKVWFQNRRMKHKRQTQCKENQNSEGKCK
# HOXA2 [11] = target: HOXA2 (Homo sapiens, UniProt O43364 129-215, R185K)
# Chain of HOXA2 (Homo sapiens, UniProt O43364 129-215, R185K) (O43364 129-215 R185K): as the sequence (O43364 129-215 R185T) above, with T57K counted along it
# HOXA2 [12] = target: HOXA2 (Homo sapiens, UniProt O43364 129-215, Y150S)
# Chain of HOXA2 (Homo sapiens, UniProt O43364 129-215, Y150S) (O43364 129-215 Y150S): as the sequence (O43364 129-215 R185T) above, with Y22S, T57R counted along it
# HOXA2 [13] = target: HOXA2 (Homo sapiens, UniProt O43364 129-215)
# Chain of HOXA2 (Homo sapiens, UniProt O43364 129-215) (O43364 129-215): as the sequence (O43364 129-215 R185T) above, with T57R counted along it
# Chain of HOXB4 (Homo sapiens, UniProt P17483 148-234) (P17483 148-234): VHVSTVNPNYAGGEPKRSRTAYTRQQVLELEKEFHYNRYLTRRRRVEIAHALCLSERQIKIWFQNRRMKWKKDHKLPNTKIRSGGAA
# Chain of HOXB4 (Homo sapiens, UniProt P17483 148-234, V174I) (P17483 148-234 V174I): as the sequence (P17483 148-234) above, with V27I counted along it
# Chain of PRRX1 (Homo sapiens, UniProt P54821 80-166, F113S) (P54821 80-166 F113S): as the sequence (P54821 80-166) above, with F34S counted along it
# Chain of ALX3 (Homo sapiens, UniProt O95076 139-225, N203Q) (O95076 139-225 N203Q): as the sequence (O95076 139-225) above, with N65Q counted along it
sequence,measurement,setting,value
CCCCCGTA,binding signal,HOXB4 [1],"7.91 upbm affinity estimate (log intensity, higher = more binding, comparable within an allelic series)"
same,binding signal,PRRX1 [2],"9 upbm affinity estimate (log intensity, higher = more binding, comparable within an allelic series)"
same,binding signal,HOXB4 [3],"7.84 upbm affinity estimate (log intensity, higher = more binding, comparable within an allelic series)"
same,binding signal,ALX3 [4],"7.68 upbm affinity estimate (log intensity, higher = more binding, comparable within an allelic series)"
same,binding signal,ALX3 [5],"7.71 upbm affinity estimate (log intensity, higher = more binding, comparable within an allelic series)"
same,binding signal,ALX3 [6],"7.65 upbm affinity estimate (log intensity, higher = more binding, comparable within an allelic series)"
same,binding signal,ALX3 [7],"7.65 upbm affinity estimate (log intensity, higher = more binding, comparable within an allelic series)"
same,binding signal,ALX3 [8],"7.65 upbm affinity estimate (log intensity, higher = more binding, comparable within an allelic series)"
same,binding signal,PRRX1 [9],"9.39 upbm affinity estimate (log intensity, higher = more binding, comparable within an allelic series)"
CCCGCGGG,binding signal,HOXB4 [1],"8.38 upbm affinity estimate (log intensity, higher = more binding, comparable within an allelic series)"
same,binding signal,PRRX1 [2],"9.46 upbm affinity estimate (log intensity, higher = more binding, comparable within an allelic series)"
same,binding signal,HOXA2 [10],"7.19 upbm affinity estimate (log intensity, higher = more binding, comparable within an allelic series)"
same,binding signal,HOXB4 [3],"7.82 upbm affinity estimate (log intensity, higher = more binding, comparable within an allelic series)"
same,binding signal,HOXA2 [11],"10.4 upbm affinity estimate (log intensity, higher = more binding, comparable within an allelic series)"
same,binding signal,HOXA2 [12],"10.4 upbm affinity estimate (log intensity, higher = more binding, comparable within an allelic series)"
same,binding signal,PRRX1 [9],"9.2 upbm affinity estimate (log intensity, higher = more binding, comparable within an allelic series)"
same,binding signal,HOXA2 [13],"7.26 upbm affinity estimate (log intensity, higher = more binding, comparable within an allelic series)"
CCACAGGC,binding signal,HOXB4 [1],"7.72 upbm affinity estimate (log intensity, higher = more binding, comparable within an allelic series)"
same,binding signal,HOXB4 [3],"7.85 upbm affinity estimate (log intensity, higher = more binding, comparable within an allelic series)"
GGAGTAAA,binding signal,HOXB4 [1],"9.68 upbm affinity estimate (log intensity, higher = more binding, comparable within an allelic series)"
same,binding signal,HOXB4 [3],"9.73 upbm affinity estimate (log intensity, higher = more binding, comparable within an allelic series)"
CGGTCACG,binding signal,HOXB4 [1],"7.89 upbm affinity estimate (log intensity, higher = more binding, comparable within an allelic series)"
same,binding signal,HOXB4 [3],"7.75 upbm affinity estimate (log intensity, higher = more binding, comparable within an allelic series)"
ATCTATAA,binding signal,HOXB4 [1],"11 upbm affinity estimate (log intensity, higher = more binding, comparable within an allelic series)"
same,binding signal,HOXB4 [3],"11.1 upbm affinity estimate (log intensity, higher = more binding, comparable within an allelic series)"
CCCGTGCG,binding signal,HOXB4 [1],"7.96 upbm affinity estimate (log intensity, higher = more binding, comparable within an allelic series)"
same,binding signal,HOXB4 [3],"7.88 upbm affinity estimate (log intensity, higher = more binding, comparable within an allelic series)"
ATTGATCC,binding signal,HOXB4 [1],"10.1 upbm affinity estimate (log intensity, higher = more binding, comparable within an allelic series)"
same,binding signal,HOXB4 [3],"10 upbm affinity estimate (log intensity, higher = more binding, comparable within an allelic series)"
CACGAGCC,binding signal,HOXB4 [1],"7.81 upbm affinity estimate (log intensity, higher = more binding, comparable within an allelic series)"
same,binding signal,HOXB4 [3],"7.69 upbm affinity estimate (log intensity, higher = more binding, comparable within an allelic series)"
AGGTCCAC,binding signal,HOXB4 [1],"7.8 upbm affinity estimate (log intensity, higher = more binding, comparable within an allelic series)"
same,binding signal,HOXB4 [3],"7.65 upbm affinity estimate (log intensity, higher = more binding, comparable within an allelic series)"
AATACAAG,binding signal,HOXB4 [1],"9.55 upbm affinity estimate (log intensity, higher = more binding, comparable within an allelic series)"
same,binding signal,HOXB4 [3],"9.49 upbm affinity estimate (log intensity, higher = more binding, comparable within an allelic series)"
CAGCGGAC,binding signal,HOXB4 [1],"7.6 upbm affinity estimate (log intensity, higher = more binding, comparable within an allelic series)"
same,binding signal,HOXB4 [3],"7.43 upbm affinity estimate (log intensity, higher = more binding, comparable within an allelic series)"
AGCCCCCA,binding signal,HOXB4 [1],"7.49 upbm affinity estimate (log intensity, higher = more binding, comparable within an allelic series)"
same,binding signal,HOXB4 [3],"7.6 upbm affinity estimate (log intensity, higher = more binding, comparable within an allelic series)"
AGGAGGAG,binding signal,HOXB4 [1],"7.49 upbm affinity estimate (log intensity, higher = more binding, comparable within an allelic series)"
same,binding signal,HOXB4 [3],"7.57 upbm affinity estimate (log intensity, higher = more binding, comparable within an allelic series)"
GAGCTGCA,binding signal,HOXB4 [1],"7.7 upbm affinity estimate (log intensity, higher = more binding, comparable within an allelic series)"
same,binding signal,HOXB4 [3],"7.45 upbm affinity estimate (log intensity, higher = more binding, comparable within an allelic series)"
ATAAAGTA,binding signal,HOXB4 [1],"10.5 upbm affinity estimate (log intensity, higher = more binding, comparable within an allelic series)"
same,binding signal,HOXB4 [3],"10.6 upbm affinity estimate (log intensity, higher = more binding, comparable within an allelic series)"
CCCGAGGA,binding signal,HOXB4 [1],"7.28 upbm affinity estimate (log intensity, higher = more binding, comparable within an allelic series)"
same,binding signal,HOXB4 [3],"7.6 upbm affinity estimate (log intensity, higher = more binding, comparable within an allelic series)"
GTTATAGA,binding signal,HOXB4 [1],"9.85 upbm affinity estimate (log intensity, higher = more binding, comparable within an allelic series)"
same,binding signal,HOXB4 [3],"9.7 upbm affinity estimate (log intensity, higher = more binding, comparable within an allelic series)"
CAATAAGA,binding signal,HOXB4 [1],"9.65 upbm affinity estimate (log intensity, higher = more binding, comparable within an allelic series)"
same,binding signal,HOXB4 [3],"9.56 upbm affinity estimate (log intensity, higher = more binding, comparable within an allelic series)"
AGCTTGGA,binding signal,HOXB4 [1],"7.7 upbm affinity estimate (log intensity, higher = more binding, comparable within an allelic series)"
same,binding signal,HOXB4 [3],"7.63 upbm affinity estimate (log intensity, higher = more binding, comparable within an allelic series)"
CATCAGCG,binding signal,HOXB4 [1],"10.1 upbm affinity estimate (log intensity, higher = more binding, comparable within an allelic series)"
same,binding signal,HOXB4 [3],"10.3 upbm affinity estimate (log intensity, higher = more binding, comparable within an allelic series)"
CCTGCGTC,binding signal,HOXB4 [1],"7.55 upbm affinity estimate (log intensity, higher = more binding, comparable within an allelic series)"
same,binding signal,HOXB4 [3],"7.44 upbm affinity estimate (log intensity, higher = more binding, comparable within an allelic series)"
CCTGGAAG,binding signal,HOXB4 [1],"7.71 upbm affinity estimate (log intensity, higher = more binding, comparable within an allelic series)"
same,binding signal,HOXB4 [3],"7.54 upbm affinity estimate (log intensity, higher = more binding, comparable within an allelic series)"
